This passage reports activity change results from PubChem BioAssay AID720553 (National Center for Advancing Translational Sciences (NCATS), 2013).

Hit rate of the full screen: of about 340,000 compounds, about 3,300 (0.97%) were called active. Shown is part of a subset that was picked to be rich in actives. Unmarked numbers belong to inactive results.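 The calls were made as follows: active = maximum activity change below -70%; inconclusive = maximum activity change from -70% to -50%; inactive = maximum activity change above -50%.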
% is scaled to controls: 0 for no effect and ±100 for the full control effect.

The test relates to Potassium voltage-gated channel subfamily H member 2, brain isoform KCNH2 3.1 (human). Description: qHTS for Inhibitors of KCHN2 3.1: Mutant qHTS. The conditions noted are these: U2OS KCNH2 3.1, thallium flux FluxOr; stronger effect = lower value. Summed up:
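U2OS cells transduced with KCNH2 3.1 mutant virus (1.77 x 10^8 /mL, 4 h), plated overnight at 37 C, loaded 45 min with FluxOr dye plus Red40 quencher. Thallium flux rate constant from kinetic reads after stimulation buffer, normalised to controls.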
On the technique in general: In qHTS, concentration-response curves come from the screen itself.
On to `CSc1ncnc2c1ncn2CCCNCC(C)c1ccccc1` (stereo unspecified), for which the activity change was 6.46%. With `CNC(=O)C1CCN(S(=O)(=O)c2c(C)noc2/C=C/c2cccc(C)c2)CC1`, the activity change was -0.856%.

Consider `O=C(Nc1cc(S(=O)(=O)N2CCOCC2)ccc1OCC(F)(F)F)c1ccc(N2CCCC2=O)cc1`, for which the activity change was -24.2%.

In the case of `O=C1CC[C@H](O)CCN1[C@H](CSc1ccc(Br)cc1)Cc1ccccc1`, the activity change was 8.81%. Next, `CCc1cccc(CC)c1N1C(=O)CC(Sc2ccccc2N)C1=O` (stereo unspecified): -2.21%; `C[C@H]1CN([C@@H](C)CO)C(=O)c2cc(-c3ccccc3F)cnc2O[C@H]1CN(C)C(=O)C1CCOCC1`: -1.4%. Next, `CCN(CC)C(=O)C1=C(C)N(Cc2ccccc2)C(=O)C(CC(=O)NC(c2ccccc2)c2ccccc2)C1` (stereo unspecified): 0.781%; `COc1ccc(CSc2nc(N3CCOCC3)c3c(c2C#N)CC(C)(C)OC3)cc1`: -85.2% (active). The figure for `O=C(OCc1cn([C@@H]2C[C@H](c3ccc(Cl)cc3)N(Cc3cccs3)C[C@H]2O)nn1)c1ccccc1` is 6.9%; for `Nc1cc(=O)c2[nH]cnc2[nH]1` it is 4.52%; for `CC(=O)Nc1ccc(C=Cc2ccc([N+](=O)[O-])cc2)cc1` it is -16.2%.

Take `Cc1cc(-c2ccc(C)c(S(=O)(=O)NC(C)Cc3ccco3)c2)on1` (stereo unspecified): the activity change was -6.2%. In the case of `CC(C)N=C1CCCC1C(=S)SSC(=S)C1CCCC1=NC(C)C` (stereo unspecified), the activity change is 8.25%. For `Cc1ccc(S(=O)(=O)N2[C@@H](c3cccc(Cl)c3)C(C(=O)O)=CC[C@H]2c2ccc(Cl)c(Cl)c2)cc1`, the activity change is -2.17%. On to `N#CCCN(C(=S)Nc1ccc(Cl)c(Cl)c1)C1CCCCC1`, for which the activity change was -7.86%. The figure for `OCCC1CN(Cc2ccc(Oc3ncccn3)cc2)CCN1CCc1ccccc1` (stereo unspecified) is -3.13%; for `CCOc1ccc(C2c3[nH]c4ccccc4c3CCN2Cc2cn(CC)nc2C)cc1` (stereo unspecified) it is -7.11%; for `COc1cc(C(=O)NCCOC(=O)c2cccc(N(C)C)c2)cc(OC)c1OC` it is -77.8% (active). As to `CCC(CC)COC(=O)C1=C(C)NC(=O)NC1c1ccc([N+](=O)[O-])cc1` (stereo unspecified), the activity change is 10.1%.

As for `CCc1nccn1S(=O)(=O)c1cccc([N+](=O)[O-])c1`, the activity change is -98.3% (active). The figure for `CC(C)C(=O)Nc1cccc(NC(=O)c2ccc([N+](=O)[O-])cc2Cl)c1` is 18.7%; for `Cc1cccn2c(CNCC(C)Oc3cccnc3)c(C(=O)N3CCOCC3)nc12` (stereo unspecified) it is 1.22%. The figure for `CCN(CC)C(=O)C(C)N1c2cccc3cccc(c23)S1(=O)=O` (stereo unspecified) is -7.96%; for `CCOC(=O)N1CCN(CCC(=O)Nc2ccccc2)CC1` it is 12.9%; for `Cc1cccc2sc(N(CCCN(C)C)C(=O)CCS(=O)(=O)c3ccccc3)nc12` it is -7.9%. Next, `COc1ccc(C2C(C#N)=C(N)Oc3n[nH]c(C)c32)cc1CN1CCN(c2ccc(F)cc2)CC1` (stereo unspecified): -93.4% (active); `CN1OC[C@@H]2CN(C(=O)c3ccc(-c4ccccc4)cc3)[C@H](c3ccc(-c4cccc(F)c4)cc3)C[C@@H]21`: -5.34%.

For the molecule `O=C(O)CCCN1C(=O)C2C3c4ccccc4C(c4ccccc43)[C@@H]2C1=O` (stereo partly specified), the activity change is -134% (active).

On to `CCN1C(=O)[C@H]2[C@@H](c3ccccc3)N[C@]3(CCCN(Cc4ccc(C)cc4)C3=O)[C@H]2C1=O`, for which the activity change is 28.9%.

Take `CC(C)[C@H](NC(=O)c1ccccc1F)C(=O)Nc1cccc(S(=O)(=O)N2CCOCC2)c1`: the activity change was 9.74%. The figure for `COc1cc(NC(=O)c2ccccc2NS(=O)(=O)c2ccc(Cl)s2)cc(OC)c1` is -9.39%; for `CCOc1cc(/C=N/Nc2cc(C)nc3ccc(C)cc23)ccc1O` it is -2.46%; for `N=c1n(Cc2ccc(Cl)cc2)c2ccccc2n1CC(O)c1ccco1` (stereo unspecified) it is -89.6% (active).

`COc1ccc(NC(=O)C2=CC(c3ccc(OC)c(OC)c3)=NS(=O)(=O)N2C)cc1`: the activity change was -5.31%. Next, `COc1cccc(CC2(CO)CCCN(Cc3ccc(OC(F)F)cc3)C2)c1` (stereo unspecified): -90.5% (active); `O=C(CCCN1C(=O)C2C3C=CC(C3)C2C1=O)N1CCN(c2ccccc2)CC1` (stereo unspecified): 7.28%; `C[C@@H]1CN([C@@H](C)CO)S(=O)(=O)c2ccc(-c3ccc(C(=O)N(C)C)cc3)cc2O[C@@H]1CN(C)Cc1ccccc1C(=O)O`: -0.261%. The figure for `O=C1c2ccccc2C(=O)N1CCCc1nc(-c2ccccc2)no1` is 6.34%. In the case of `CCCS(=O)(=O)N1CCC(CCOc2ccccc2)(C(=O)OCC)CC1`, the activity change is -4.06%. Next, `COC(=O)[C@H](Cc1ccccc1)NC(=O)[C@@H]1C[C@H]1[C@@H](NC(=O)OCc1ccccc1)c1ccccc1`: -95.1% (active). The figure for `O=C(COc1ccc([N+](=O)[O-])cc1Cl)Nn1cnnc1` is -17.4%. For `Cc1noc(C)c1S(=O)(=O)N(C)C[C@H]1OCCCC[C@@H](C)Oc2ccc(NC(=O)CCCN(C)C)cc2C(=O)N([C@H](C)CO)C[C@@H]1C`, the activity change was 18.2%. The figure for `COc1ccc(C(CCNCc2ccccc2F)c2ccc(F)cc2)cc1` (stereo unspecified) is -100% (active); for `O=C1c2ccccc2C(=O)N1CCCCCCN1C(=O)c2ccccc2C1=O` it is 6.18%; for `CC(Oc1ccc(Cl)cc1)C(=O)Nc1ncccn1` (stereo unspecified) it is 5.84%. The figure for `c1ccc(C2c3[nH]c4ccccc4c3CCN2Cc2cccn2-c2cccnc2)nc1` (stereo unspecified) is 7.54%. The figure for `CCCCCC(O)(CCN1CCCCC1)c1ccccc1` (stereo unspecified) is -102% (active).

Turning to `C=CCN1CCN(c2ccncc2S(=O)(=O)N2CCN(C)CC2)CC1`, the activity change is -3.97%. Next, `COc1cc(NC(=O)C2=C(C)OCCS2)c(Cl)cc1C(=O)NCCCN1CCCC(C)C1` (stereo unspecified): -7.47%.

In the case of `Cc1ccc2c(c1)N(S(=O)(=O)c1cc(-c3cc(C)no3)ccc1C)CCO2`, the activity change is -82.2% (active).

As to `CCOc1ccc(Br)cc1S(=O)(=O)N1CCC(C(=O)O)CC1`, the activity change is -119% (active).

As to `CCN=C1S/C(=C\c2cc(Br)ccc2OCC(=O)OCC)C(=O)N1CC`, the activity change was -71.6% (active). The figure for `Cc1cc(Br)ccc1NC(=O)c1sc2ncn(CC(=O)N3CCN(c4ccccn4)CC3)c(=O)c2c1C` is -4.47%; for `COc1ccc(S(=O)(=O)N(C)C[C@H]2OCc3cnnn3CCCC(=O)N([C@H](C)CO)C[C@H]2C)cc1` it is 11.2%; for `Cc1ccccc1C#CC1=CC(=O)CC(C)(C)C1` it is -7.29%. The figure for `Cc1ccnc(SC2CC(=O)N(c3ccccc3)C2=O)n1` (stereo unspecified) is 1.28%; for `COc1ccc(CN2CN(C(C)C)CSC2=S)cc1` it is -82.5% (active). The figure for `COc1ccccc1C(=O)NCc1nnc(SC(C)C(=O)Nc2nccs2)n1C` (stereo unspecified) is -5.02%. Take `Cc1cc2oc(=O)cc(CN3CCN(S(=O)(=O)c4cccs4)CC3)c2cc1C(C)C`: the activity change was -5.54%. The figure for `Cc1ccccc1CN1CCN(C(=O)c2cccc(F)c2)CC1` is -16.7%; for `CC(C)(C)C(=O)CN1C2=NCCN2c2ccccc21` it is 7.56%. For `C[C@H]1CN([C@@H](C)CO)C(=O)CCCn2nncc2CO[C@@H]1CN(C)S(=O)(=O)c1cccc(C#N)c1`, the activity change is -3.59%. The figure for `Cc1nc(N2CCOCC2)c2c(C)c(C(=O)Nc3ccc(C(F)(F)F)cc3)sc2n1` is -41.2%; for `Cc1nc(N2CCN(c3ccccn3)CC2)c2c(C)c(C(=O)Nc3ccc(F)cc3)sc2n1` it is -101% (active). Next, `COc1cccc(OC)c1C(=O)N1CCN(Cc2ccccc2F)CC1`: -6.56%. Next, `Cc1ccc(Oc2ccc3c(c2)C(=O)N(c2cccc4cccnc24)C3=O)cc1`: -1.2%.

With `COc1cccc(NC(=O)N(C)C[C@@H]2Oc3ncc(Br)cc3C(=O)N([C@@H](C)CO)C[C@H]2C)c1`, the activity change is -4.03%.

`COc1ncnc2c1ncn2CCCNCCN1CCOCC1`: the activity change is 7.59%. The figure for `NC(=S)NN=Cc1ccc(OC(=O)COc2cc(Cl)c(Cl)cc2Cl)cn1` is -0.923%; for `Cc1ccc(C(=O)NC(C)c2ccccc2)cc1Br` (stereo unspecified) it is -9.99%; for `S=C(NN=Cc1ccccn1)Nc1ccccn1` it is -6.69%. In the case of `CSC1=NN(c2ccccc2)CN(c2ccccc2)N1C`, the activity change is -1.49%. Next, `COc1cccc(-c2noc(C3CCCN(C(=O)c4ccc(F)cc4)C3)n2)c1` (stereo unspecified): 16.8%. Next, `CSc1ncccc1C(=O)N1CCCC(Nc2ccc(F)c(F)c2)C1` (stereo unspecified): -0.997%. The figure for `O=C(NC1CCCC1)c1cc(-c2ccccc2)on1` is 4.52%; for `Cc1ccc2sc(N(CCN(C)C)C(=O)/C=C/c3cccs3)nc2c1C` it is -90.5% (active). As to `Cc1ccc(NC(=O)CSc2nnc(-c3cnccn3)n2Cc2ccco2)cc1C`, the activity change was 3.68%. The figure for `CC1(C)Cc2cccc(OCC(=O)NCc3ccccc3)c2O1` is 0.403%; for `COC(=O)c1ccc(Cc2ccccc2)o1` it is 10.6%. Next, `CNc1nc(Nc2ccc(C)c(Cl)c2)nc(N)c1[N+](=O)[O-]`: 6.15%; `CCOC(=O)C1(CCOc2ccccc2)CCN(Cc2ccc(C#CCCO)cc2)CC1`: -7.38%. For the molecule `COc1cccc(NC(=O)CN(C)C(C)C(=O)Nc2ccc(C#N)cc2)c1` (stereo unspecified), the activity change is 3.52%.

In the case of `COCCN1Cc2cccc(C(=O)Nc3ccccc3OC)c2C1=O`, the activity change was -4.17%. As for `C/C(COc1ccccc1)=N\NC(=O)c1nnn(-c2nonc2N)c1-c1ccc(C)cc1`, the activity change is 1.24%. Next, `Nc1cc(C(=O)N2CCN(c3ccccc3Cl)CC2)ccc1N1CC2CC(C1)c1cccc(=O)n1C2` (stereo unspecified): 6.28%; `COc1ccc(C(=O)Nc2sc(C)c(C)c2CN2CCOCC2)cc1`: 0.971%.
